Only some compounds are listed: those with a hit (about 6.8% of all), similar ones and a draw of the others.
T cruzi growth-1 = inhibitors of T. cruzi proliferation. T. cruzi beta-gal in NIH3T3, GalScreen luminescence, 90 h. inhibition, % at 8.34 µM. hit rate 5.9% among 77,000. AID 624255;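 active = mean inhibition above about 93%, with at least 55% of replicates each passing it, limit read from the data, passing the limit was not always enough; inconclusive = only one of those two conditions holds; inactive = neither condition holds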
Pf Dd2 inh = inhibitors of Plasmodium falciparum Dd2 growth; P. falciparum Dd2 growth, SYBR Green, 72 h; stronger effect = lower value; activity change, % at 10 µM; hit rate 2.3% among 94,000; AID 1159554; in the data active = activity change below about -80%; inconclusive = no clear call, values can overlap the other calls
C diff growth = C. difficile growth inhibition; Clostridium difficile clinical isolate growth, OD600, 24 h; stronger effect = lower value; growth activity, negative = inhibition, % at 16 µg/mL (by protocol); hit rate 0.25% among 86,000; AID 1259249;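 active = mean growth activity at or below -80% and every replicate also at or below -80%; inconclusive = mean at or below -80% but some replicate above -80%; inactive = mean growth activity above -80%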;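 note: 0% = DMSO wells and -100% = levofloxacin 16 µg/mL wells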
T cruzi growth-2 = inhibitors of T. cruzi proliferation; T. cruzi beta-gal in NIH3T3, GalScreen luminescence, 90 h; hit rate 72% among 5,600; AID 651739; inhibition, % at 8.35 µM; shares compounds with T cruzi growth-1;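 active = mean replicate inhibition above about 95% and at least 55% of replicates individually reaching it, limit read from the data; inconclusive = only one of the two criteria is met; inactive = neither criterion is met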
T cruzi growth-3 = Trypanosoma cruzi proliferation inhibition; shares compounds with T cruzi growth-1; T. cruzi beta-gal in NIH3T3, GalScreen luminescence, 90 h; inhibition, % at 2.09 µM; hit rate 21% among 5,600; AID 651740;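 active = mean inhibition above about 95%, with at least 55% of replicates also reaching it, limit read from the data; inconclusive = meets just one of the two conditions; inactive = meets neither condition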;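 note: plate controls were neutral control median for no effect and positive control median for full effect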
3T3 cytotox = NIH/3T3 (mouse) viability loss | cytotoxicity (signal decrease), % at 8.35 µM | NIH/3T3 viability, CellTiter-Glo ATP luminescence, 90 h | hit rate 14% among 5,600 | shares compounds with T cruzi growth-1;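 active = mean signal decrease across replicates above about 35% based on untreated-well scatter, with enough replicates individually passing, limit read from the data; inconclusive = no rule stated though some were filed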;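 note: 0% = median of neutral control wells and 100% = median of positive control wells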
3T3 cytotox 2 = kills mouse NIH/3T3 fibroblasts. shares compounds with T cruzi growth-1. NIH/3T3 viability, CellTiter-Glo ATP luminescence, 90 h. inhibition, % at 24.9 µM. hit rate 56% among 5,600;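 active = mean loss of cell viability signal at or above a set limit, and enough replicates individually reaching it; inconclusive = meets only the mean limit or only the replicate share; inactive = meets neither condition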;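 note: 0% = median of neutral control wells and 100% = median of positive control wells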
An asterisk follows results filed as active; ? = inconclusive; . = no result shown.

SMILES	T cruzi growth-1	Pf Dd2 inh	C diff growth	T cruzi growth-2	T cruzi growth-3	3T3 cytotox	3T3 cytotox 2
CN(C)C(=O)c1cccc(-c2ccc3c(c2)[C@H]2[C@H](CCN2C(=O)c2ccccc2F)[C@@H](CO)N3)c1	101.0*	-49.0	1.1	103.7*	51.2	-7.6	-14.3
C[C@H]1CN([C@@H](C)CO)C(=O)c2cccc(NC(=O)c3nc4ccccc4s3)c2O[C@@H]1CN(C)C(=O)Nc1ccc(C(F)(F)F)cc1	82.0	-55.6	11.4	.	.	.	.
COc1ccc(S(=O)(=O)N(C)C[C@H]2OCCCC[C@H](C)Oc3ccc(NS(=O)(=O)c4ccc(C)cc4)cc3C(=O)N([C@@H](C)CO)C[C@@H]2C)cc1	?	-68.3	2.5	100.7*	77.7	6.6	-1.8
CC=Cc1ccc2n(c1=O)C[C@H]1[C@H](CO)[C@@H](C(=O)NCC3CCCCC3)N(C(C)=O)[C@@H]21 (mixture of isomers)	7.0	2.8	-5.4	.	.	.	.
COc1ccc2c3c([nH]c2c1)[C@H](CO)N(C(=O)Nc1ccc(F)cc1)CC31CCN(Cc2nccs2)CC1	.	22.4	.	.	.	.	.
N#C[C@@H]1[C@@H](c2ccc(-c3ccc(F)cc3)cc2)[C@H](CO)N1C(=O)Cc1ccccc1	61.8	-18.7	3.5	.	.	.	.
OC[C@@H]1[C@H](c2ccc(C#Cc3cccnc3)cc2)[C@H]2CN(Cc3ccccc3F)CCCCN12	114.2*	-75.0	21.4	102.2*	112.6*	49.9*	103.7*
C[C@@H]1CN([C@H](C)CO)C(=O)c2cccc(NS(=O)(=O)c3cccs3)c2O[C@H]1CN(C)Cc1ccc(C(=O)Nc2ccccc2N)cc1	.	-69.8	1.6	.	.	.	.
C[C@@H]1CN([C@H](C)CO)C(=O)c2cc(C3=CCCC3)cnc2O[C@@H]1CN(C)C(=O)Cc1ccncc1	95.8*	-31.3	-2.4	25.0	-13.1	-9.4	28.3*
C[C@@H]1CN([C@@H](C)CO)C(=O)c2cc(NC(=O)Nc3ccc(F)cc3)ccc2O[C@@H]1CN(C)Cc1ccc(-c2ccccc2)cc1	93.8*	-2.0	77.4	96.4*	87.2	57.4*	101.9*
OC[C@@H]1[C@H](c2ccc(/C=C/c3ccccc3)cc2)[C@H]2CN(Cc3cccnc3)CCCCN12	48.0	-74.2	12.9	.	.	.	.
C/C=C/c1ccc2c(c1)O[C@@H](CN(C)C(=O)Nc1ccc(C(F)(F)F)cc1)[C@@H](C)CN([C@H](C)CO)S2(=O)=O	110.1*	-28.9	10.3	100.8*	81.0	59.0*	51.9*
C[C@@H]1CCCCO[C@@H](CN(C)S(=O)(=O)c2ccccc2)[C@H](C)CN([C@@H](C)CO)C(=O)c2cc(NC(=O)Nc3ccc(F)cc3)ccc2O1	103.9*	-35.7	10.7	106.8*	37.5	0.6	-9.5
CN(C)C(=O)[C@@H]1[C@@H](CO)[C@@H]2Cn3c(ccc(-c4cncnc4)c3=O)[C@H]1N2C(=O)NC1CCCC1	-118.9	.	.	.	.	.	.
Cc1noc(C)c1NC(=O)N(C)C[C@@H]1Oc2ccc(NC(=O)Nc3ccc(F)cc3)cc2CC(=O)N([C@H](C)CO)C[C@H]1C	.	-8.0	-0.3	.	.	.	.
O=C(C1CCC1)N1CC[C@@H]2[C@H]1c1cc(-c3cccc(F)c3)ccc1N[C@@H]2CO	101.0*	12.6	-13.7	104.6*	108.7*	12.1	73.9*
C[C@@H]1CN([C@@H](C)CO)C(=O)c2cc(/C=C/c3ccccc3)cnc2O[C@@H]1CN(C)Cc1ccc2c(c1)OCO2	104.1*	-78.1	32.3	103.3*	71.8	17.9	104.5*
C[C@H]1CN([C@@H](C)CO)C(=O)c2cc(/C=C/c3ccccc3)cnc2O[C@@H]1CN(C)S(=O)(=O)c1ccc(F)cc1	83.3*	-61.3	-4.5	100.0*	70.5	9.9	12.1
CC(C)CC#Cc1ccc2c(c1)O[C@@H](CN(C)C(=O)Cc1cccnc1)[C@H](C)CN([C@H](C)CO)S2(=O)=O	.	-35.4	-0.5	.	.	.	.
O=C(Cc1ccccc1)N1CC[C@@H]2[C@@H](CO)Nc3ccc(-c4ccc(F)cc4)cc3[C@@H]21	23.9	14.5	22.2	.	.	.	.
Cc1ccc(S(=O)(=O)N(C)C[C@@H]2OCCCC[C@H](C)Oc3ccc(NC(=O)Cc4ccccc4)cc3C(=O)N([C@H](C)CO)C[C@@H]2C)cc1	111.8*	-75.8	.	101.0*	30.5	-21.0	?
O=C(C[C@H]1C[C@H]2c3cc(NC(=O)Cc4ccncc4)ccc3O[C@H]2[C@H](CO)O1)NCCc1ccccc1	33.8	-33.3	.	.	.	.	.
O=C(Nc1cccc(F)c1)N1CCCCN2[C@H](C1)[C@@H](c1ccc(C#Cc3cccnc3)cc1)[C@@H]2CO	89.1	-16.2	4.0	.	.	.	.
COc1cccc(C(=O)Nc2ccc3c(c2)OC[C@@H](C)N(CCc2ccccc2)C[C@H](C)[C@H](OC)CN(C)C3=O)c1	88.4	-40.6	.	.	.	.	.
COc1ccc2c3c([nH]c2c1)[C@@H](CO)N(C(=O)CN(C)C)CC31CN(Cc2ccncc2)C1	.	-17.7	-2.4	.	.	.	.
SMILES	T cruzi growth-1	Pf Dd2 inh	C diff growth	T cruzi growth-2	T cruzi growth-3	3T3 cytotox	3T3 cytotox 2
COCC(=O)Nc1ccc2c(c1)OC[C@@H](C)N(Cc1ccccc1OC)C[C@@H](C)[C@H](OC)CN(C)C2=O	30.2	.	.	.	.	.	.
O=C(Nc1cc(F)ccc1F)N1CCCCN2[C@H](C1)[C@@H](c1ccc(-c3cccnc3)cc1)[C@@H]2CO	70.0	-1.1	-2.0	.	.	.	.
C[C@@H]1CN([C@H](C)CO)C(=O)c2cc(C#C[C@@H](C)O)cnc2O[C@@H]1CN(C)C(=O)Nc1ccc(F)cc1	17.4	26.1	-4.2	.	.	.	.
CNC[C@H]1Oc2c(NS(=O)(=O)c3ccc(Cl)cc3)cccc2C(=O)N([C@@H](C)CO)C[C@@H]1C	.	16.6	4.7	.	.	.	.
COc1ccccc1C#Cc1cnc2c(c1)C(=O)N([C@H](C)CO)C[C@@H](C)[C@H](CN(C)C(=O)CC1CC1)O2	107.8*	-62.8	-0.2	101.6*	29.6	-3.3	38.8*
COc1ccccc1NC(=O)N1C[C@@H]2[C@H](c3ccccc31)[C@H](CO)N2C(=O)c1ccccc1	72.9	12.7	0.6	.	.	.	.
O=C(c1cccc(F)c1)N1CCCCN2[C@H](CO)[C@@H](c3ccc(-c4cncnc4)cc3)[C@@H]2C1	40.4	-32.1	2.6	.	.	.	.
C[C@@H]1CCCCO[C@@H](CN(C)Cc2ccncc2)[C@@H](C)CN([C@@H](C)CO)C(=O)c2cc(NS(=O)(=O)c3cn(C)cn3)ccc2O1	-54.5	29.2	0.9	.	.	.	.
COc1cccc(C(=O)Nc2ccc3c(c2)C(=O)N(C)C[C@@H](OC)[C@H](C)CN(CCc2ccccc2)[C@@H](C)CO3)c1	92.5*	-49.2	.	107.8*	82.8	28.3	7.6
CC(=O)N(C)C[C@@H]1Oc2cc(Br)ccc2S(=O)(=O)N([C@H](C)CO)C[C@H]1C	8.7	12.1	2.4	.	.	.	.
